Screens deposited in PubChem BioAssay by National Center for Advancing Translational Sciences (NCATS).
D3 antag: qHTS of D3 Dopamine Receptor Antagonist: qHTS; D(3) dopamine receptor (Homo sapiens), P35462; D3R cells, DiscoveRx beta-arrestin luminescence, antagonist mode; hits give low values; max response, negative = inhibition, %; hit rate 2.5% among 360,000; in the data active means max response below about -50%; inconclusive means no clear call, values can overlap the other calls; further: on the % scale 0 is the no-effect control and ±100 the full control effect
Target sequence (P35462 whole entry, looked up): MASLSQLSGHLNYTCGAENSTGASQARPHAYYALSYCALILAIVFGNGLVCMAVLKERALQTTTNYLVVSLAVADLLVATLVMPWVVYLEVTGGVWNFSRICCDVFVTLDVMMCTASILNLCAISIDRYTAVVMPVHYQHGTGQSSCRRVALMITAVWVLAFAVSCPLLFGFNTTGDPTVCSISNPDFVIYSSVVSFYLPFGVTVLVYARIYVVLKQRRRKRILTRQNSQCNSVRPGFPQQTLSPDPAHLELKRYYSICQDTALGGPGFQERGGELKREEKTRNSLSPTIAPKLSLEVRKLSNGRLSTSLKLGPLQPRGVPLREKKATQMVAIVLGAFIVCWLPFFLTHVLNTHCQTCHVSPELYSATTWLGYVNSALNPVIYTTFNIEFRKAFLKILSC
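Cells expressing the human receptor were seeded at 1500 cells/well, incubated overnight at 37 degrees C in 5% CO2, then exposed to library compounds with dopamine controls for 90 minutes at 37 degrees C before luminescent detection.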
D3 ag: qHTS of D3 Dopamine Receptor Agonist: qHTS; hit rate 0.58% among 410,000; D3R DiscoveRx beta-arrestin cells, luminescence, 90 min; D(3) dopamine receptor (Homo sapiens), P35462; AID 652048, 2013; max activation, %; in the data active means max activation above about 30%; further: 0% is about no effect
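Cells at 1500/well, incubated overnight, then treated with pinned compounds (dopamine as control) for 90 min at 37 degrees C. DiscoveRx reagent added for 30 - 60 minutes at room temperature; luminescence read.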
D1 potentiator: Potentiators of Human D1 Dopamine Receptor: qHTS; D(1A) dopamine receptor (Homo sapiens), P21728; HEK293 TREx D1 cells, calcium flux, dopamine EC20 potentiation; potentiation, % at 10 µM; hit rate 0.036% among 360,000; AID 504651, 2011; in the data active means potentiation above about 30%; further: 0% is about no effect
D1 antag: Antagonist of Human D 1 Dopamine Receptor: qHTS. activity change, negative = inhibition, % at 10 µM. hit rate 3.2% among 360,000. HEK293 TREx D1 cells, calcium flux, dopamine EC80; hits give low values. AID 504652, 2011. D(1A) dopamine receptor (Homo sapiens), P21728; in the data active means activity change below about -30%; further: on the % scale 0 is the no-effect control and ±100 the full control effect
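Compound effects on dopamine-evoked calcium signalling were measured in tetracycline-induced HEK293 Trex D1 cells. Dopamine at EC80 followed a 180 s compound pre-read, and fluorescence was tracked kinetically for 180 s more.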
D1 ag: Allosteric Agonists of the Human D1 Dopamine Receptor: qHTS; hit rate 1% among 360,000; AID 504660, 2011; D(1A) dopamine receptor (Homo sapiens), P21728; HEK293 T-REx D1 cells, calcium flux, agonist mode; activation, % at 2 µM; in the data active means activation above about 30%; further: 0% is about no effect
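Agonism was scored from calcium flux recorded over 180 s (1 read/s) after pintool compound addition, following a 10-cycle baseline. Cells were inducible force-coupled HEK293 TREx D1, plated overnight at 30 C and loaded with no-wash calcium dye.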
Active calls of the source: *; ? = inconclusive; . = no result given. Shown are actives, neighbours in structure and some others; about 6% of the full set was active somewhere.

SMILES	D3 antag	D3 ag	D1 potentiator	D1 antag	D1 ag
Oc1ccc(Cl)cc1CNCc1ccc(F)c(F)c1	-14.3	-89.4	-4.5	-3.4	17.7
CCOC(=O)N1CCc2c(sc3c2c(=O)n(CCc2ccccc2)c(=O)n3Cc2cc(C)ccc2C)C1	.	7.5	-3.5	-50.9*	1.5
Cc1cccn2c(=O)c(C=O)c(Cl)nc12	-26.7	-25.5	-8.1	4.3	1.2
COC(=O)c1ccc(-n2nnc(-c3nc(-c4ccc5c(c4)OCO5)no3)c2C)cc1	.	8.4	2.0	10.6	4.1
COCCOc1cc(NCc2ccccc2)c2ncn(C(C)C)c2c1	-70.6*	-14.7	.	.	.
Cn1c(SCc2ccc(F)cc2)nc2ccc(C(=O)NCc3cccc(Cl)c3)cc21	.	-14.8	-5.5	-9.4	10.9
CC1CCN(c2oc(-c3ccc(COc4ccccc4)o3)nc2C#N)CC1	.	3.6	-1.4	7.5	1.3
COc1ccc2cc(C(c3nnnn3C(C)(C)C)N3CCSCC3)c(=O)[nH]c2c1 (stereo not drawn)	-57.1*	-7.0	-1.1	2.4	4.6
CCc1nc2ccc(C(=O)NCCCN3CCCC3=O)cn2c1N(CC)C(C)=O	-55.9*	-4.7	.	.	.
Cc1cc(C(F)F)n2ncc(C(=O)NCc3ccccc3F)c2n1	6.1	2.5	-4.5	-31.9*	1.7
COc1ccc(/C=N\NC(=O)C2COc3ccccc3O2)cc1O (stereo not drawn)	-23.9	-9.5	-9.6	-8.6	1.5
O=C1OC(C(=O)Nc2nccs2)Cc2ccccc21 (stereo not drawn)	5.4	-11.3	1.2	-39.6*	0.8
CC(=O)N1CCN(C(=O)c2oc3ccccc3c2C)CC1	-10.6	-2.9	5.7	-6.2	1.8
Cc1ccc(CC(=O)NCCN2CCOCC2)cc1	-8.0	58.0*	-3.1	-4.3	3.7
Cc1ccc(Cl)cc1NC(=O)C1CCN(C(=O)c2cnn(-c3ccccc3)c2-n2cccc2)CC1	.	1.5	0.4	14.1	1.6
CC(C)(C)NC(=O)NC(=O)CSc1ccc(S(=O)(=O)N2CCCCC2)cn1	-4.5	1.6	5.3	-38.9*	8.1
COc1ccc(-c2nc3n(n2)C(c2cccnc2)C(C(N)=O)=C(C)N3)cc1 (stereo not drawn)	-4.4	1.6	1.0	2.8	2.4
CC(C)NC(=O)c1ccc(CN2CCc3ccccc3C2)cc1	-65.9*	-18.0	-2.8	9.3	7.0
COc1cccc(CNC(=O)COC(=O)/C(C#N)=C/c2ccc(N(C)C)cc2)c1	28.2	-3.2	.	-16.7	74.3*
Cc1ccccc1-n1c(Cn2c(=O)sc3ccccc32)nnc1SCC(=O)N1CCOCC1	4.8	3.6	.	-37.8*	4.3
Cc1ccc(S(=O)(=O)N2CCOCC2)cc1NC(=O)CNCc1ccc(Cl)cc1Cl	7.0	0.2	.	.	.
Cc1cccc(Oc2ccccc2NC(=O)CSCC(=O)Nc2cc(C)on2)c1	5.4	16.2	-6.8	-44.1*	14.7
O=C(Nc1cccc(Cl)c1Cl)c1ccc(-c2ccccc2)cc1	21.9	11.9	3.9	8.7	12.4
CCN(CC)S(=O)(=O)c1ccc2c(c1)c(=O)c(C(=O)NCc1ccc(Cl)cc1)cn2C	.	-13.6	4.2	-3.6	1.8
CC(C)Nc1nc(NCCN2CCCC2)c2sc(-c3ccccc3)cc2n1	-64.9*	-10.5	.	.	.
SMILES	D3 antag	D3 ag	D1 potentiator	D1 antag	D1 ag
CC(C)CNC(=O)N1[C@H](c2cccs2)[C@@H](C)C(=O)[C@@H](C)[C@@H]1c1cccs1	.	-9.3	0.5	14.3	0.7
O.O=C([O-])CC([S-])C(=O)[O-].[Au+].[Na+].[Na+] (stereo not drawn)	.	-16.9	.	.	.
Cc1ccc2c(Cl)cc(Cl)c(O)c2n1	-110.4*	-18.1	.	.	.
COc1ccc(CNCC2COc3ccccc3O2)cc1 (stereo not drawn)	-100.5*	4.1	2.4	8.9	4.8
CCC(=O)NC(c1ccco1)c1cc([N+](=O)[O-])c2cccnc2c1O (stereo not drawn)	.	.	-0.3	-21.8	2.0
CS/C(N)=N/N=C/c1ccc([N+](=O)[O-])cc1	-50.7*	-0.5	3.9	-11.3	0.6
